Experimental data published in PubChem BioAssay (Tox21).
Records with an inconclusive call do not appear. Unmarked numbers belong to inactive results. The source made the active and inactive calls. Calls come from the whole dose curve.

experiment: p53 small molecule agonists, cell-based qHTS assay: qHTS cell viability counter screen (AID 1963581); conditions: p53RE-bla HCT-116 viability, ATP luminescence, 16 h; series mostly up to 66 µM; activity change, negative = cytotoxicity: at the top concentration; note: nearly all actives have a fitted effect of over 45% in size
From the text: National Center for Advancing Translational Sciences [NCATS]
Division of Preclinical Innovation [DPI]
U.S. Environmental Protection Agency [EPA]
National Institutes of Environmental Health Sciences [NIEHS]
National Toxicology Program [NTP]
U.S. Food and Drug Administration [FDA]
p53, a tumor suppressor protein, is activated following cellular insult, including DNA damage and other cellular stresses. The activation of p53 regulates cell fate by inducing DNA repair, cell cycle arrest, apoptosis, or cellular senescence. The activation of p53, therefore, is a good indicator of DNA damage and other cellular stresses. The CellSensor p53RE-bla HCT-116 cell line (Invitrogen) contains a stably integrated beta-lactamase reporter gene under control of the p53 response elements. The activation of the reporter gene under culture conditions can be detected by fluorescence intensity. This cell line was used to screen the Tox21 compound library in a 1536-well plate format and to identify agonists that activate the p53 signaling pathway. The cytotoxicity of the Tox21 compound library against the p53 RE-bla HCT-116 cell line was tested in parallel by measuring the intra cellular ATP content in the same wells.
Tox21 Assay Protocol Summary:
The p53RE-bla cells were dispensed at 4,000 cells/5 ul/well in 1536-well black wall/clear bottom plates using a Multidrop dispenser. After the assay plates were incubated at a 37 C/5% CO2 incubator for 5 hours, 23 nL of compounds dissolved in DMSO, positive controls or DMSO only was transferred to the assay plate by a pin tool. The plates were incubated at 37 C for 16 hours. After 1 uL of LiveBLAzerTM B/G FRET substrate was added using a Flying Reagent Dispenser, the plates were incubated at room temperature for 2 hours, and fluorescence intensity was measured by an Envision plate reader. For cell viability readout that measures cytotoxicity, 4 ul/well of CellTiter-Glo reagent was added into the assay plates using a Flying Reagent Dispenser. After 30 min incubation at room temperature, the luminescence intensity in the plates was measured using a ViewLux plate reader.
% is set by controls: 0 for no effect and ±100 for the full control effect.

SMILES	activity change, negative = cytotoxicity	Potency
OCCC(F)(F)C(F)(F)C(F)(F)C(F)(F)C(F)(F)C(F)(F)F	-9.78%	
Nc1cc(S(=O)(=O)O)cc2cc(S(=O)(=O)O)cc(O)c12		inactive
C=CCOCC(CC)(CO)COCC=C	5.52%	
Nc1ccc([N+](=O)[O-])c(C(F)(F)F)c1	5.73% [at 30.3 µM]	
CC1CCC(C(C)C)C(O)C1 (stereo not given)		inactive
NC(=O)Cc1cccc(C(=O)c2ccccc2)c1N	2.21% [at 30.3 µM]	
CC(C)=CCCC(C)O (stereo not given)	-0.581%	
OCCNCCO		inactive
C/C=C/C(=O)O		inactive
C[N+](C)(C)CCO		inactive
CN1C(=O)CC(C)(c2ccccc2)C1=O (stereo not given)	-20.3% [at 30.3 µM]	
CCCOCCO		inactive
CO[Si](CCCNCCC[Si](OC)(OC)OC)(OC)OC	-11.2%	
Cc1cn([C@H]2C[C@H](F)[C@@H](CO)O2)c(=O)[nH]c1=O	-1.24% [at 30.3 µM]	
CC(C)CCCC(C)CCCC(C)CCCCC(C)CCCC(C)CCCC(C)C (stereo not given)	-5.73% [at 30.3 µM]	
OC1CCCCCCCCCCC1	-3.22%	
CC/C=C\CCOC(=O)CC	-0.251%	
Cn1c(=O)c2[nH]c(Br)nc2n(C)c1=O	16.1% [at 30.3 µM]	
OCC(CO)(CBr)CBr		inactive
CC(=O)OCC(=O)[C@@]1(O)CC[C@H]2[C@@H]3CCC4=CC(=O)C=C[C@]4(C)[C@H]3[C@@H](O)C[C@@]21C	0.224% [at 30.3 µM]	

SMILES	activity change, negative = cytotoxicity	Potency
CC(C)c1ccccc1O	-3.45%	
c1cnc2cc3c(cc2n1)C1CNCC3C1	2.58% [at 30.3 µM]	
C[C@@H]1CCC[C@H](C)N1	-2.7% [at 30.3 µM]	
CCC/C=C/CO	8.03%	
CC(C)(O)Cc1ccccc1	6.01%	
O=c1[nH]c(=O)c2ccccc2o1	30% [at 30.3 µM]	
CC1CC(O)CC(C)(C)C1 (stereo not given)	-15.8%	
O=C(O)c1ccccc1S	4.38% [at 30.3 µM]	
O=C(O)c1cc(N=Nc2ccc(S(=O)(=O)Nc3ccccn3)cc2)ccc1O		inactive
CCOC(=O)c1ccc(OCCN2C[C@H](O)[C@@H](O)[C@H](O)[C@H]2CO)cc1	10.7% [at 30.3 µM]	
C[C@]12CC[C@@H]3c4ccc(O)cc4CC[C@H]3[C@@H]1CCC2=O		inactive
CCSC(=O)N(CC(C)C)CC(C)C	4.08%	
CC(=O)CC(=O)Nc1ccccc1C		inactive
CN(C)CCCNCCC#N	-0.0336%	
CC(=O)/C=C/C1C(C)=CCC(C)C1(C)C (stereo not given)	-8.4%	
CC(C)(O)C(=O)O	-2.72%	
CC1(C)C(=O)N(Br)C(=O)N1Cl	-10.8%	
CC(C)OC=O		inactive
CC(C)C(=O)O	11.4%	
COc1nc(C)nc(NC(=O)NS(=O)(=O)c2ccccc2OCCCl)n1	6.2%	
